The nature of test [1]: HepG2 liver cancer cell viability effects, profiling panel, resazurin fluorescence, 24 h, PK04 Diversity Set (AID 1172). Further: test concentration not given here. The conditions noted are these: higher = more signal. In general terms: Alamar Blue is a resazurin reagent that responds to reducing activity.
Test [2] in a line: basal S. cerevisiae growth modulation, no modifier, primary screen, OD600, strain BY4716, 24 h, basal condition (AID 1173). The conditions noted are these: OD600, 24 h, higher = more signal, called active from +8 up or from −8 down.
A short description of test [3]: MM1S myeloma cell viability, profiling panel, resazurin fluorescence, basal, 24 h, PK04 Diversity Set (AID 1174).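 Further: MM1S multiple myeloma cell line; test concentration not given here.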 The conditions noted are these: higher = more signal, called active from +8 up or from −8 down.
For test [4], the target named is Dihydroorotate dehydrogenase (quinone), mitochondrial (Plasmodium falciparum (isolate 3D7)) (UniProt Q08210). In words: PfDHODH enzyme inhibitors, primary screen, biochemical, C-terminal His tag, absorbance 600 nm (AID 1175).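 Further: recombinant parasite enzyme with a five histidine tag at its C terminus; test concentration not given here.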 The settings on record: DCIP absorbance 600 nm, higher = more signal, called active from +8 up or from −8 down.
Test [5] is described as follows: P. aeruginosa biofilm formation inhibitors, primary screen, strain PAO1, LB-PBS medium, absorbance 600 nm (AID 1176). Further: test concentration not given here. The settings on record: P. aeruginosa PAO1 growth/biofilm, A600, 12 h; higher = more signal.
Test [6] is described as follows: S. cerevisiae RM11-1a growth modifiers, primary screen, strain RM11-1a, OD600, basal, 24 h (AID 1177).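 Further: cultures grown under basal conditions with no added stressor; test concentration not given here.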 The settings on record: OD600, 24 h, higher = more signal, called active from +8 up or from −8 down.
Test [7] in a line: E. coli acrAB mutant growth effects, primary screen, E. coli filamentation inducers, strain DRC39, OD650, 24 h (AID 1178).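 Further: growth measured as culture turbidity by optical density at 650 nm; test concentration not given here.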 The settings on record: higher = more signal, called active from +8 up or from −8 down.
Test [8] is described as follows: E. coli acrAB mutant growth effects, primary screen, E. coli filamentation inducers, strain DRC39, OD650, 48 h (AID 1179).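 Further: screen aims at cell division blockers that make cells filament.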 The conditions noted are these: E. coli DRC39 delta-acrAB growth, higher = more signal, called active from +8 up or from −8 down.
Test [9] in a line: RPMI8226 myeloma cell viability, profiling panel, resazurin fluorescence, basal, 24 h, PK04 Diversity Set (AID 1180).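 Further: RPMI8826 multiple myeloma cell line at 5000 cells per well; test concentration not given here.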 The settings on record: higher = more signal.
In test [10] the target is E3 ubiquitin-protein ligase XIAP (Homo sapiens) (UniProt P98170). In words: XIAP binders, primary screen, biophysical, small-molecule microarray, fluorescence 635 nm (AID 1181).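 Further: score merges 667 nm emission and signal to noise over triplicate slides.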 The settings on record: small-molecule microarray binding, higher = more signal.

In PubChem BioAssay one finds z-score and composite z-score data, which are given here for eleven compounds.

The source made the active and inactive calls. Unless noted, how the calls were made is not given here.

Sequence of E3 ubiquitin-protein ligase XIAP (Homo sapiens) (P98170 whole entry, looked up): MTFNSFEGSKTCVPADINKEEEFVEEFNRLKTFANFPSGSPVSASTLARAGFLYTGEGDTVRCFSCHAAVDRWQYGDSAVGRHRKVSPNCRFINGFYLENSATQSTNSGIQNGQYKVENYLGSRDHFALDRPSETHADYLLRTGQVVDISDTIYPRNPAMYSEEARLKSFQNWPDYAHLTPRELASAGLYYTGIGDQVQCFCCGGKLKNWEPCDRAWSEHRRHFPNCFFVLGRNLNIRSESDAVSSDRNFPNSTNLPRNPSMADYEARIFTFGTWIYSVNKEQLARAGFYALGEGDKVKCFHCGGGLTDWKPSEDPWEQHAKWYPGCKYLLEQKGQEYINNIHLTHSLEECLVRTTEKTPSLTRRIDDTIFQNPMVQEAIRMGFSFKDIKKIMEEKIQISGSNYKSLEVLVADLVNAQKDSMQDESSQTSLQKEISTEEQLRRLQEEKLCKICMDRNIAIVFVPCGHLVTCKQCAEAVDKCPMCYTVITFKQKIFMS
Sequence of Dihydroorotate dehydrogenase (quinone), mitochondrial (Plasmodium falciparum (isolate 3D7)) (Q08210 whole entry, looked up): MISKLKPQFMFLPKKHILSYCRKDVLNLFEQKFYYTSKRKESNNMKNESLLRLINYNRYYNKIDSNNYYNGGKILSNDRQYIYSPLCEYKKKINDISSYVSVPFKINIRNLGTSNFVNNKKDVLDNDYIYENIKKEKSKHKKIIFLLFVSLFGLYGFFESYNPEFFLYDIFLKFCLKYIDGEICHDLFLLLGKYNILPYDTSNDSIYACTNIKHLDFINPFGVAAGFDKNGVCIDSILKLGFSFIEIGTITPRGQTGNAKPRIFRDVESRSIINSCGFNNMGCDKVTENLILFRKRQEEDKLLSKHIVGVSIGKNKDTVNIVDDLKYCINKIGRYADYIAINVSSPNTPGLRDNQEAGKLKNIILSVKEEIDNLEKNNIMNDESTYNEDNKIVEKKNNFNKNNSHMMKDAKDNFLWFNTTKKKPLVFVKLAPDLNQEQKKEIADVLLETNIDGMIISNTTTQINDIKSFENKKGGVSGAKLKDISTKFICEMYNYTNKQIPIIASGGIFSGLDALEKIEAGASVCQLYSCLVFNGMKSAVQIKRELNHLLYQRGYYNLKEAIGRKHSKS

For `O=C1NC(=O)C2C1C=CC(C(O)C1CCCCC1)N2Nc1ccccn1` (stereo not given), the z-score was -0.864 in test [1]; 0.876 (inactive) in test [2]; -1.27 (inactive) in test [3]; 2.68 (inactive) in [5]; 0.209 (inactive) in test [6]; -1.02 (inactive) in test [7]. The values for the z-score in test [8] and in test [9] were -0.286 (inactive) and -1.33, respectively. The composite z-score was 0.583 (inactive) in test [4] and -0.0663 in test [10].

`COC(=O)[C@@]1(Cc2ccc(F)cc2)[C@H]2c3cc(C(=O)N(C)C)n(Cc4cccc5ccccc45)c3C[C@H]2CN1C(=O)c1ccccc1`: the z-score in [1] is -0.488; in test [2] it was 1.91 (inactive); in test [3], -1.32 (inactive); in test [5] it was 1.75 (inactive); in test [6] it was 1.75 (inactive); in test [7] it was -0.609 (inactive). Moreover, the z-score in test [8] is -0.707 (inactive); in test [9], -1.04. Further, the composite z-score in test [4] was -0.0341 (inactive); in test [10], 1.6.

With `O=C1O[C@H](c2ccccc2)[C@H](c2ccccc2)N2[C@H]1[C@@H](C(=O)O)[C@]1(C(=O)Nc3ccc(C#CC4(O)CCCCCC4)cc31)[C@H]2c1ccccc1OCCO`, the z-score is 1.15 in test [1]; -1.72 (inactive) in test [2]; -0.65 (inactive) in [3]; -0.645 (inactive) in [5]; 3.22 (inactive) in [6]; 0.703 (inactive) in test [7]. For the same compound, the z-score was 0.732 (inactive) in test [8] and 0.305 in [9]. Moreover, the composite z-score is -2.25 (inactive) in test [4] and -0.0666 in test [10].

Take `COC(=O)[C@@]1(Cc2ccc(F)cc2)[C@H]2c3cc(C(=O)N4CCCC4)n(Cc4ccc(C(F)(F)F)nc4)c3C[C@H]2CN1C(=O)c1ccccc1`: the z-score in test [1] was -0.213; in [2], 1.12 (inactive); in [3] it was -1.23 (inactive); in test [5], -0.691 (inactive); in [6] it was 1.09 (inactive); in [7] it was -0.83 (inactive). Also, the z-score in test [8] was 0.0871 (inactive); in test [9] it was -1.11. Moreover, the composite z-score in test [4] is -0.456 (inactive); in test [10], 0.153.

With `C[C@H]1C2[C@H](Cc3ccccc3)NC(=O)[C@]23C(=O)N[C@@H](Cc2ccccc2)C(=O)N2CCC[C@H]2C(=O)NC/C=C/CC/C=C/C3[C@@H]2O[C@]12C` (stereo not given in full), the z-score was -0.661 in test [1]; 0.321 (inactive) in [2]; -0.299 (inactive) in test [3]; 0.355 (inactive) in test [5]; -0.0615 (inactive) in [6]; 0.159 (inactive) in [7]. The z-score in test [8] was -0.882 (inactive); in test [9], -0.39. For the same compound, the composite z-score in test [4] is -0.0587 (inactive); in test [10] it was -0.0663.

Take `COc1cccc(C)c1NC(=O)O[C@H]1[C@H](OC(=O)Nc2ccccc2-c2ccccc2)[C@@H](OC(=O)Nc2ccccc2-c2ccccc2)[C@@H](OC)O[C@@H]1CO`: the z-score in test [1] was -2.77; in [2], 2.22 (inactive); in [3], -3.21 (inactive); in test [5] it was 1.23 (inactive); in test [6], 4.5 (inactive); in [7], -0.349 (inactive). Besides, the z-score in test [8] is -0.846 (inactive); in [9] it was -2.61. Besides, the composite z-score was 1.24 (inactive) in test [4] and 0.268 in test [10].

`O=C1NC(=O)C2C1C=CC(C(O)C(O)CO)N2Nc1ccccn1` (stereo not given): the z-score in test [1] is -0.908; in test [2], 0.802 (inactive); in test [3], -0.872 (inactive); in test [5], 1.11 (inactive); in test [6], -0.645 (inactive); in test [7], -0.0259 (inactive). The results for the z-score in test [8] and in test [9] were 0.61 (inactive) and -0.885, respectively. For the same compound, the composite z-score was -0.683 (inactive) in test [4] and -0.195 in test [10].

Consider `CCN1C(=O)C2CC(=O)C3C(CN(S(=O)(=O)c4ccc(C)cc4)C3c3ccc(C)cc3)C2C1=O` (stereo not given), for which the z-score in [1] was -0.733; in test [2], 0.728 (inactive); in test [3] it was -0.631 (inactive); in test [5], -0.144 (inactive); in test [6], 0.5 (inactive); in test [7], -0.772 (inactive). The z-score was 0.346 (inactive) in test [8] and -0.627 in [9]. Further, the composite z-score is 0.551 (inactive) in [4] and -0.148 in [10].

Regarding `C=C(C(=O)CC[C@@H](OC(=O)c1cccnc1)c1cccc(OCCO)c1)C(C)C`, the z-score is 0.38 in test [1]; -0.58 (inactive) in test [2]; -0.667 (inactive) in test [3]; 0.33 (inactive) in test [5]; -1.3 (inactive) in test [6]; 0.863 (inactive) in test [7]. Moreover, the values for the z-score in test [8] and in test [9] were 0.816 (inactive) and -1.34, respectively. Moreover, the composite z-score in test [4] was -1.33 (inactive); in [10], 0.127.

Take `O=C(NCC(F)(F)F)[C@@H]1c2ccccc2C(=O)N(Cc2cc(C(F)(F)F)cc(C(F)(F)F)c2)[C@H]1c1ccc(CO)cc1`: the z-score in [1] is 0.0606; in test [2] it was 1.26 (inactive); in test [3], 0.885 (inactive); in test [5], -0.0249 (inactive); in test [6], 0.378 (inactive); in test [7], 0.783 (inactive). Moreover, the z-score was 1.41 (inactive) in test [8] and 1.1 in test [9]. The composite z-score was 0.398 (inactive) in test [4] and 0.295 in [10].

On to `C#CCN(C(=O)OC(C)(C)C)[C@H](CO)c1ccccc1`, for which the z-score in [1] is 0.739; in test [2], -7.87 (inactive); in [3], -0.351 (inactive); in test [5], -0.234 (inactive); in [6] it was -0.184 (inactive); in [7] it was 0.47 (inactive). For the same compound, the results for the z-score in test [8] and in test [9] were -0.652 (inactive) and -0.336, respectively. Moreover, the composite z-score in [4] is -0.2 (inactive); in test [10], -0.005.
